In article PMC12820563, “FoxP3 forms a head-to-head dimer in vivo and stabilizes its multimerization on adjacent microsatellites” one finds binding signal data, which are given here for 31 sequences.

The full ranking holds about 16,000 sequences; the median of “rpm ratio (pull-down/input)” is about 0.94, and the highest 2% start at about 1.7. What follows is part of a selection rich in the highest values, with near analogues and random picks from the rest.

The assay concerns the target T1, MBP-FoxP1dN (Mus musculus, UniProt P58462 326-579).
T1 sequence: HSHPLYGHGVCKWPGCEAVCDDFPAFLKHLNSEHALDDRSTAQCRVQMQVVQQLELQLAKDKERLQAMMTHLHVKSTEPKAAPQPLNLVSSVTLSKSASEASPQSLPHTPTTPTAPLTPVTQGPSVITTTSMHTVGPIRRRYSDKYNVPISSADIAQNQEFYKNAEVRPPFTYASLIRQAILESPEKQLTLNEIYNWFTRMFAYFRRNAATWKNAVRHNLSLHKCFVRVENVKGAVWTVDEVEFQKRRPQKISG
The experiment in a line: PD-seq (MBP pull-down with sequencing); 20 mM Tris-HCl pH 7.5, 100 mM NaCl, 1.5 mM MgCl2, 0.4 uM protein, 0.1 uM dsDNA library, 30 min, room temperature, amylose pull-down; high values mean tight binding. Particulars: protein: recombinant; tags: His6-MBP; chain copies: 2; dsDNA, one strand shown. In outline:
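Binding is the reads-per-million enrichment of pull-down relative to input, pooled across replicates. For this, 0.4 µM His6-MBP-tagged mouse FoxP3 or FoxP1 fragment lacking the N-terminus, made in E. coli, was incubated with 0.1 µM Klenow-filled double-stranded degenerate DNA library for 30 min at room temperature in Tris pH 7.5 buffer with NaCl and MgCl2. Complexes bound to amylose resin were washed three times before proteinase K released the DNA for PCR barcoding and Illumina sequencing.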
“GATGATTGTTCTCCCAGCTGATGAATTTATTTGGTCGAGTAAACAAATTTTCCTAATCTTTCTGTTCAAGCGCCATCTAC”: the binding signal is 1.59 RPM ratio (pull-down/input).

In the case of “GATGATTGTTCTCCCAGCTGATGAATTGTATTGATCGAGTAAACAAATTTTCCTAATCTTTCTGTTCAAGCGCCATCTAC”, the binding signal is 2.22 RPM ratio (pull-down/input). With “GATGATTGTTCTCCCAGCTGATGAATTTCCCACTTCGAGTAAACAAATTTTCCTAATCTTTCTGTTCAAGCGCCATCTAC”, the binding signal is 0.889 RPM ratio (pull-down/input). Under “GATGATTGTTCTCCCAGCTGATGAATTATTGAGCTCGAGTAAACAAATTTTCCTAATCTTTCTGTTCAAGCGCCATCTAC” stands 0.941 RPM ratio (pull-down/input); under “GATGATTGTTCTCCCAGCTGATGAATTTGTGTCGTCGAGTAAACAAATTTTCCTAATCTTTCTGTTCAAGCGCCATCTAC”, 1.23 RPM ratio (pull-down/input); under “GATGATTGTTCTCCCAGCTGATGAATTCAGGCGGTCGAGTAAACAAATTTTCCTAATCTTTCTGTTCAAGCGCCATCTAC”, 0.783 RPM ratio (pull-down/input). The same measure for “GATGATTGTTCTCCCAGCTGATGAATTATTCCTGTCGAGTAAACAAATTTTCCTAATCTTTCTGTTCAAGCGCCATCTAC”: 0.964 RPM ratio (pull-down/input); for “GATGATTGTTCTCCCAGCTGATGAATTTTTTACGTCGAGTAAACAAATTTTCCTAATCTTTCTGTTCAAGCGCCATCTAC”: 0.984 RPM ratio (pull-down/input); for “GATGATTGTTCTCCCAGCTGATGAATTTTGTCTCTCGAGTAAACAAATTTTCCTAATCTTTCTGTTCAAGCGCCATCTAC”: 0.968 RPM ratio (pull-down/input).

In the case of “GATGATTGTTCTCCCAGCTGATGAATTAAACAAATCGAGTAAACAAATTTTCCTAATCTTTCTGTTCAAGCGCCATCTAC”, the binding signal was 2.02 RPM ratio (pull-down/input). The same measure for “GATGATTGTTCTCCCAGCTGATGAATTGGGGCAATCGAGTAAACAAATTTTCCTAATCTTTCTGTTCAAGCGCCATCTAC”: 1.01 RPM ratio (pull-down/input); for “GATGATTGTTCTCCCAGCTGATGAATTTGATTATTCGAGTAAACAAATTTTCCTAATCTTTCTGTTCAAGCGCCATCTAC”: 1.2 RPM ratio (pull-down/input). In the case of “GATGATTGTTCTCCCAGCTGATGAATTACTAAGGTCGAGTAAACAAATTTTCCTAATCTTTCTGTTCAAGCGCCATCTAC”, the binding signal is 1.03 RPM ratio (pull-down/input).

With “GATGATTGTTCTCCCAGCTGATGAATTTCTGTGATCGAGTAAACAAATTTTCCTAATCTTTCTGTTCAAGCGCCATCTAC”, the binding signal is 1.02 RPM ratio (pull-down/input).

Regarding “GATGATTGTTCTCCCAGCTGATGAATTTGGGTAATCGAGTAAACAAATTTTCCTAATCTTTCTGTTCAAGCGCCATCTAC”, the binding signal was 1.27 RPM ratio (pull-down/input). The same measure for “GATGATTGTTCTCCCAGCTGATGAATTGAATTTGTCGAGTAAACAAATTTTCCTAATCTTTCTGTTCAAGCGCCATCTAC”: 0.98 RPM ratio (pull-down/input). Take “GATGATTGTTCTCCCAGCTGATGAATTGGTCAATTCGAGTAAACAAATTTTCCTAATCTTTCTGTTCAAGCGCCATCTAC”: the binding signal was 1.08 RPM ratio (pull-down/input). With “GATGATTGTTCTCCCAGCTGATGAATTTTCCCTATCGAGTAAACAAATTTTCCTAATCTTTCTGTTCAAGCGCCATCTAC”, the binding signal is 0.937 RPM ratio (pull-down/input). Under “GATGATTGTTCTCCCAGCTGATGAATTTGCCACCTCGAGTAAACAAATTTTCCTAATCTTTCTGTTCAAGCGCCATCTAC” stands 0.982 RPM ratio (pull-down/input); under “GATGATTGTTCTCCCAGCTGATGAATTCTGTTTCTCGAGTAAACAAATTTTCCTAATCTTTCTGTTCAAGCGCCATCTAC”, 1.14 RPM ratio (pull-down/input); under “GATGATTGTTCTCCCAGCTGATGAATTCTATTCATCGAGTAAACAAATTTTCCTAATCTTTCTGTTCAAGCGCCATCTAC”, 0.915 RPM ratio (pull-down/input). Regarding “GATGATTGTTCTCCCAGCTGATGAATTCGCTGTATCGAGTAAACAAATTTTCCTAATCTTTCTGTTCAAGCGCCATCTAC”, the binding signal was 1.04 RPM ratio (pull-down/input). The same measure for “GATGATTGTTCTCCCAGCTGATGAATTGCATCTATCGAGTAAACAAATTTTCCTAATCTTTCTGTTCAAGCGCCATCTAC”: 1.75 RPM ratio (pull-down/input).

“GATGATTGTTCTCCCAGCTGATGAATTTTGGATGTCGAGTAAACAAATTTTCCTAATCTTTCTGTTCAAGCGCCATCTAC”: the binding signal was 0.849 RPM ratio (pull-down/input). The same measure for “GATGATTGTTCTCCCAGCTGATGAATTATCCGATTCGAGTAAACAAATTTTCCTAATCTTTCTGTTCAAGCGCCATCTAC”: 0.95 RPM ratio (pull-down/input). Under “GATGATTGTTCTCCCAGCTGATGAATTATCGTGTTCGAGTAAACAAATTTTCCTAATCTTTCTGTTCAAGCGCCATCTAC” stands 1.08 RPM ratio (pull-down/input); under “GATGATTGTTCTCCCAGCTGATGAATTGTTGTCCTCGAGTAAACAAATTTTCCTAATCTTTCTGTTCAAGCGCCATCTAC”, 2.28 RPM ratio (pull-down/input).

With “GATGATTGTTCTCCCAGCTGATGAATTATGTGAATCGAGTAAACAAATTTTCCTAATCTTTCTGTTCAAGCGCCATCTAC”, the binding signal is 1.14 RPM ratio (pull-down/input). Under “GATGATTGTTCTCCCAGCTGATGAATTGTAATACTCGAGTAAACAAATTTTCCTAATCTTTCTGTTCAAGCGCCATCTAC” stands 1.04 RPM ratio (pull-down/input); under “GATGATTGTTCTCCCAGCTGATGAATTGACAGGATCGAGTAAACAAATTTTCCTAATCTTTCTGTTCAAGCGCCATCTAC”, 1.1 RPM ratio (pull-down/input). The same measure for “GATGATTGTTCTCCCAGCTGATGAATTATGTTGTTCGAGTAAACAAATTTTCCTAATCTTTCTGTTCAAGCGCCATCTAC”: 2.67 RPM ratio (pull-down/input).
